Test results reported in PubChem BioAssay.
The source made the active and inactive calls.

Legend:
[1] = tested on: PRMT1 (protein arginine N-methyltransferase 1); assay: small molecules binding arginine methyltransferase PRMT1 – biochemical, small-molecule microarray, 635 nm fluorescence, primary screen (AID 1088); details: higher = more signal;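 note: binding of Prmt1 protein to compounds spotted on small-molecule microarray slides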
[2] = growth effects on S. cerevisiae YJM789 – YJM789 clinical isolate, OD600, 24 h, basal, primary screen (AID 1089); details: higher = more signal, called active from +8 up or from −8 down;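 note: growth of clinical yeast isolate S. cerevisiae YJM 789 seeded 1000 cells per well; test concentration not given here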
[3] = S. pombe growth modifiers, basal conditions – strain 972, OD600, 24 h, no modulator, primary screen (AID 1090);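 note: basal condition with compound alone and no growth modifier present; test concentration not given here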; details: S. pombe 972 growth, higher = more signal, called active from +8 up or from −8 down
[4] = budding yeast growth modifiers under rapamycin – strain BY4716, OD600, 96 h, primary screen (AID 1091); note: test concentration not given here; details: S. cerevisiae BY4716 + rapamycin, higher = more signal, called active from +8 up or from −8 down
[5] = target: Torsin-1A-interacting protein 2 (Homo sapiens) (UniProt Q8NFQ8); assay: small molecules binding lysate-expressed LULL1 – cell lysate, human LULL1 lysate, 635/667 nm fluorescence, primary screen (AID 1092); details: small-molecule microarray, hLULL1 lysate binding, 635 nm fluorescence; higher = more signal;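 note: probe is lysate of COS7 cells overexpressing human LULL1; score merges per-feature 667 nm fluorescence with signal-to-noise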
[6] = optical density change of DRC41 E. coli – strain DRC41, OD650, 24 h, E. coli filamentation project, primary screen (AID 1093);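 note: MC1000 strain lacking acrAB efflux and sulA so SOS filamentation is blocked; test concentration not given here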; details: E. coli DRC41 growth, higher = more signal, called active from +8 up or from −8 down
[7] = probe aLefty2 binding to arrayed compounds – biochemical, biotinylated probe, 635/667 nm fluorescence, primary screen (AID 1094); details: small-molecule microarray, higher = more signal;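 note: score merges spot fluorescence near 667 nm with spot signal-to-noise ratio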
[8] = tested on: Noggin (protein binding on small-molecule microarray); assay: small molecules binding Noggin protein – biochemical, 635/667 nm fluorescence, primary screen (AID 1095); details: 635 nm fluorescence, higher = more signal;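 note: score merges 667 nm feature fluorescence with signal to noise over triplicate slides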
[9] = target: Neurogenic locus notch homolog protein 3 (Homo sapiens) (UniProt Q9UM47); assay: small molecules binding NOTCH3 protein – biochemical, 635/667 nm fluorescence, primary screen (AID 1096); details: small-molecule microarray, 635 nm fluorescence, higher = more signal
[10] = probe aEGFR binding to arrayed compounds – biochemical, biotinylated probe, 635/667 nm fluorescence, primary screen (AID 1097); details: small-molecule microarray, higher = more signal;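 note: probe is a biotinylated anti-EGFR antibody binding compounds printed on slides; score combines fluorescence near 667 nm and signal to noise of each spot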
[11] = tested on: Plasmodium falciparum Sir2 (PF13_0152, Sir2A); assay: Plasmodium falciparum Sir2A binding compounds – biochemical, small-molecule microarray, 635 nm fluorescence, primary screen (AID 1098); details: fluorescence 635 nm, higher = more signal;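 note: score merges spot fluorescence intensity with its signal-to-noise ratio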
[12] = probe aDKK1 binding to arrayed compounds – biochemical, biotinylated probe, 635/667 nm fluorescence, primary screen (AID 1099); details: small-molecule microarray, higher = more signal;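 note: score merges 667nm spot fluorescence with signal to noise across triplicate slides; reference of the scale not given here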
[13] = probe aCHRDL2 binding to arrayed compounds – biochemical, biotinylated probe, 635/667 nm fluorescence, primary screen (AID 1100); details: small-molecule microarray, higher = more signal
[14] = change in splice reporter luminescence, either direction, cell-based, HEK293, spliceosome inhibition project, primary screen (AID 1101); details: HEK293 splicing luciferase reporter, 24 h, higher = more signal, called active from +8 up or from −8 down;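 note: HEK293 cells carrying a splicing-competent luciferase reporter gene; test concentration not given here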
[15] = target: Fibroblast growth factor 10 (Homo sapiens) (UniProt O15520); assay: compounds binding fibroblast growth factor 10 – biochemical, small-molecule microarray, 635 nm fluorescence, primary screen (AID 1102); details: FGF10 binding, fluorescence 635 nm, higher = more signal
[16] = tested on: glycogen synthase kinase-3 (GSK3A per assay name; protocol says GSK3B); assay: compounds binding glycogen synthase kinase-3 – biochemical, small-molecule microarray, 635 nm fluorescence, GSK3A, primary screen (AID 1103); details: fluorescence 635 nm, higher = more signal; note: the record names both GSK3A and GSK3B
[17] = target: Epidermal growth factor receptor (Homo sapiens) (UniProt P00533); assay: compounds binding epidermal growth factor receptor – biochemical, small-molecule microarray, 635 nm fluorescence, primary screen (AID 1104); details: EGFR binding, higher = more signal;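 note: score merges 667 nm emission intensity with spot signal to noise over triplicate slides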
[18] = target: Follistatin-related protein 3 (Homo sapiens) (UniProt O95633); assay: compounds binding follistatin-related protein 3 – biochemical, small-molecule microarray, 635 nm fluorescence, primary screen (AID 1105); details: FSTL3 binding, higher = more signal;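 note: score merges emission near 667 nm and signal to noise per printed spot across three slides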
[19] = target: Dickkopf-related protein 1 (Homo sapiens) (UniProt O94907); assay: small molecules binding DKK1 protein – biochemical, small-molecule microarray, 635 nm fluorescence scan, primary screen (AID 1106); details: higher = more signal;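 note: score merges emission near 667 nm with signal to noise over three replicate slides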
[20] = tested on: Inhibin beta A chain (activin A); assay: small molecules binding activin A – biochemical, small-molecule microarray, 635 nm fluorescence scan, primary screen (AID 1107); details: INHBA, higher = more signal;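 note: mouse activin A protein probed at 4.33 µg/mL on printed slides; score merges bound-protein fluorescence near 667 nm with spot signal-to-noise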

Sequence of Fibroblast growth factor 10 (Homo sapiens) (O15520 whole entry, looked up): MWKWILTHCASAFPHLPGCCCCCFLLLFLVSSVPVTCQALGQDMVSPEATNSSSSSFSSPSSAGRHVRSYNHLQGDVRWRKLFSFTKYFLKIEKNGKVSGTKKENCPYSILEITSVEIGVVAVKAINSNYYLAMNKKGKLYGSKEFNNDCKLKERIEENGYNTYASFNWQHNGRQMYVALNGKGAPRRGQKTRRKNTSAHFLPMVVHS
Sequence of Dickkopf-related protein 1 (Homo sapiens) (O94907 whole entry, looked up): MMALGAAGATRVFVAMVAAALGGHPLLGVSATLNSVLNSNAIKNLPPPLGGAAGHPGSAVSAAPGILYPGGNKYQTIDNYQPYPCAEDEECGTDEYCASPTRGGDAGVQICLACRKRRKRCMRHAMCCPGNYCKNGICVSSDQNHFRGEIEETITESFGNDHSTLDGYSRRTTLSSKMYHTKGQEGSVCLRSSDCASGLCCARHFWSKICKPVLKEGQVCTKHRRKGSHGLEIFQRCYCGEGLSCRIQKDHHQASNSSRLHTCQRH
Sequence of Epidermal growth factor receptor (Homo sapiens) (P00533 whole entry, looked up): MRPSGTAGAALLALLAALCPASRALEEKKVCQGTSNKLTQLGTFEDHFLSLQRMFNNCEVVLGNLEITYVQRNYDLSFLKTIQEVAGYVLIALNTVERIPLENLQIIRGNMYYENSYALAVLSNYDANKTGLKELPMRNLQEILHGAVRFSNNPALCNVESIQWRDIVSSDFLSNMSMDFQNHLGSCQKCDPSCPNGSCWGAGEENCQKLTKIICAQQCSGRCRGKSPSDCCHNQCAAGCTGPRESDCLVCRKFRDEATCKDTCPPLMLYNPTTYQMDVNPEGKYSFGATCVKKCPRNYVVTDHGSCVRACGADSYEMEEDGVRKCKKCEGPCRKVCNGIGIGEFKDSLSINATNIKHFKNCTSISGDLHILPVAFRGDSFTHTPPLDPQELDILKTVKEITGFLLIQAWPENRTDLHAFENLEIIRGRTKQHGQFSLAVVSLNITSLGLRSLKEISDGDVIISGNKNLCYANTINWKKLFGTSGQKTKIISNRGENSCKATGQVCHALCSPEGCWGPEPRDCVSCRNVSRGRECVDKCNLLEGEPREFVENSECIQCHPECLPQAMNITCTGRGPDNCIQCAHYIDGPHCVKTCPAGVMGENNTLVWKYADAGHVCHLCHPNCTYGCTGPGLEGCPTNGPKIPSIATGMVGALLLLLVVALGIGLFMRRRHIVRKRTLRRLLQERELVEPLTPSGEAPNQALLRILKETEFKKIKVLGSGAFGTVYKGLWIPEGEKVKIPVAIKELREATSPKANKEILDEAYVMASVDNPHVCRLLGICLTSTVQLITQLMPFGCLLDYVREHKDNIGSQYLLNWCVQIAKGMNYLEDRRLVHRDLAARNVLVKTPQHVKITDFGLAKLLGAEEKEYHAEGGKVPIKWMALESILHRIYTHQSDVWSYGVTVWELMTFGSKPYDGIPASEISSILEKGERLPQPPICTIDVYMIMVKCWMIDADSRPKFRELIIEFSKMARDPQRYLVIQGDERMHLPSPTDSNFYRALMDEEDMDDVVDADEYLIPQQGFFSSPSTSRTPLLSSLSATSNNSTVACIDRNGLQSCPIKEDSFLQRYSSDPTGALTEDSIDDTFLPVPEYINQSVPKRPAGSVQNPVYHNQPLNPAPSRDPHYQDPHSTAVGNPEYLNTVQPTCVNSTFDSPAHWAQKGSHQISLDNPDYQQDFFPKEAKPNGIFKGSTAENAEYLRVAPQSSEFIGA
Sequence of Neurogenic locus notch homolog protein 3 (Homo sapiens) (Q9UM47 whole entry, looked up): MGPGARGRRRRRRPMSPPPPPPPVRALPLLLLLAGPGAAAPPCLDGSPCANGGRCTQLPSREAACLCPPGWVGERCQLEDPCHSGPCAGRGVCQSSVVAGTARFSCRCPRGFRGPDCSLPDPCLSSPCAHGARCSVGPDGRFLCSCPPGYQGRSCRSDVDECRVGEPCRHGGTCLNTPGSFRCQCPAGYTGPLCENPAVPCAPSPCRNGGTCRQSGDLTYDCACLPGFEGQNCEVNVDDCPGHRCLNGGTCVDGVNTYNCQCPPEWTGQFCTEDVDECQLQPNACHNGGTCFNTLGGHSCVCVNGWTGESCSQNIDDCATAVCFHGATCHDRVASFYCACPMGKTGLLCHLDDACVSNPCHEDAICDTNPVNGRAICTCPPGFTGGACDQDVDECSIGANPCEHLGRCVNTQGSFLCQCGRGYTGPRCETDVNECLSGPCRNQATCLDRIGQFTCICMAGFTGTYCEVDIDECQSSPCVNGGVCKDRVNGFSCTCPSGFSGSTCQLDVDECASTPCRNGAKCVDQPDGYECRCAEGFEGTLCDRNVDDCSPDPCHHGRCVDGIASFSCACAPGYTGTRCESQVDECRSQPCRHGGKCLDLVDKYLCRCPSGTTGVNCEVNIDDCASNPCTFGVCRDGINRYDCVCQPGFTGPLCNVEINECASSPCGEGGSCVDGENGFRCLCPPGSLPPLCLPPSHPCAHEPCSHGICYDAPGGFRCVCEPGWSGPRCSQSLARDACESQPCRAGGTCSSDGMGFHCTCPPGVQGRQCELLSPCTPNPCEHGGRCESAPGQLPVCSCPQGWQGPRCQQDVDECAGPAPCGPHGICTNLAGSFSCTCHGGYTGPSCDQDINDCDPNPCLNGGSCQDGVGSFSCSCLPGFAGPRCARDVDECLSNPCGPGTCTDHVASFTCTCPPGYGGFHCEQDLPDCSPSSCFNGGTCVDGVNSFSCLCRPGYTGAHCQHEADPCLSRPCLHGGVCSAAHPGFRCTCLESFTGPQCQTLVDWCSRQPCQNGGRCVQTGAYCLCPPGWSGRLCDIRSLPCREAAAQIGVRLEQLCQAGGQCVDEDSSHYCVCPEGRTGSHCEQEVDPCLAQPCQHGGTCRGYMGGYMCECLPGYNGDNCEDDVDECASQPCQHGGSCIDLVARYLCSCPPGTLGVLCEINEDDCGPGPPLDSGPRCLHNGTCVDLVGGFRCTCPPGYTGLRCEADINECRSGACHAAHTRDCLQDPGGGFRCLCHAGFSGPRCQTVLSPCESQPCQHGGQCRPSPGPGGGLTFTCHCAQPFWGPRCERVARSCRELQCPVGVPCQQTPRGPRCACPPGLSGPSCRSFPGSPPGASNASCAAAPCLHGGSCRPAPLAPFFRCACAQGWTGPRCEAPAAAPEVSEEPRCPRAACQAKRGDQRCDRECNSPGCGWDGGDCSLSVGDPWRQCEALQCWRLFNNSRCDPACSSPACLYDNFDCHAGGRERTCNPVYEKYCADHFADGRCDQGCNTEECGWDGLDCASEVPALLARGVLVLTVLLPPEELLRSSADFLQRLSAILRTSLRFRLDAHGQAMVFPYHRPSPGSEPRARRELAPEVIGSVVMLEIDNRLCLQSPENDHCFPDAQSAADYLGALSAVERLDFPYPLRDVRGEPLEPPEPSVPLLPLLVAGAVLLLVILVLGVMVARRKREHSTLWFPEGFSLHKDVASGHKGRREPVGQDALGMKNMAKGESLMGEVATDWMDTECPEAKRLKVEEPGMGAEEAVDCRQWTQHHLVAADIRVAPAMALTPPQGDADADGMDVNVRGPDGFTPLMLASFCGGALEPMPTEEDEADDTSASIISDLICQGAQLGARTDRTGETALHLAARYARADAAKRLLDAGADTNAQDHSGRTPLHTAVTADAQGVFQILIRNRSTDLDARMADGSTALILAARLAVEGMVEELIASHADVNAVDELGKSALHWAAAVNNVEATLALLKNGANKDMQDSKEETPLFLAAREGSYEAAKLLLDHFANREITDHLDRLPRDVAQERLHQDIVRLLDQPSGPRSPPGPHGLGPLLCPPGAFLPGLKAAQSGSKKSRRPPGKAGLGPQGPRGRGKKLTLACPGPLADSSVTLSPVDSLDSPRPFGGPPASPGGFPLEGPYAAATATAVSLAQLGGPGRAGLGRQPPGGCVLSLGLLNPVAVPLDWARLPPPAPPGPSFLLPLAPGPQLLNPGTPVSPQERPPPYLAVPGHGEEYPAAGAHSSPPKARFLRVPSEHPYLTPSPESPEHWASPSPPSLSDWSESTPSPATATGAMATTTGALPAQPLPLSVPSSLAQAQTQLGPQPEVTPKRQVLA
Sequence of Follistatin-related protein 3 (Homo sapiens) (O95633 whole entry, looked up): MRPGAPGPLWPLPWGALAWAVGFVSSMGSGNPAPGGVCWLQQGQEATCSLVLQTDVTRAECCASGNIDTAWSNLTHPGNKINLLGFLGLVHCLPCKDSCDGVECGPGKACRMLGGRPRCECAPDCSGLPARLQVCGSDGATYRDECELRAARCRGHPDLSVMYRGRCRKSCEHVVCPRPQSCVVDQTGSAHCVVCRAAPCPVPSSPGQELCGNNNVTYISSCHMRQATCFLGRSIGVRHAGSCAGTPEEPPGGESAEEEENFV
Sequence of Torsin-1A-interacting protein 2 (Homo sapiens) (Q8NFQ8 whole entry, looked up): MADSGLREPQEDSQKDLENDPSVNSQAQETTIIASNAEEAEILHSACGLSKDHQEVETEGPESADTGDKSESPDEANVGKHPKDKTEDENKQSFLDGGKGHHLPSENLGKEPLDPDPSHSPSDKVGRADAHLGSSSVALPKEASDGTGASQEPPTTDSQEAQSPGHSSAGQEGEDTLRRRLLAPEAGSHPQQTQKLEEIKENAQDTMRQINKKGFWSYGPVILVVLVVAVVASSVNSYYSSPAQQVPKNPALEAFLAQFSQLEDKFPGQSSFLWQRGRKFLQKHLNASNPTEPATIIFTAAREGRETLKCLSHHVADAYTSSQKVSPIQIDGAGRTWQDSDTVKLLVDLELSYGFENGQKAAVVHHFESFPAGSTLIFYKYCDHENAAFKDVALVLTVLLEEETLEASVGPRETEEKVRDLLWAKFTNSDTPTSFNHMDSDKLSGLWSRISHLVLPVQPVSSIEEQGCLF

Compound | composite z-score [1] | z-score [2] | z-score [3] | z-score [4] | composite z-score [5] | z-score [6] | composite z-score [7] | composite z-score [8] | composite z-score [9] | composite z-score [10] | composite z-score [11] | composite z-score [12] | composite z-score [13] | z-score [14] | composite z-score [15] | composite z-score [16] | composite z-score [17] | composite z-score [18] | composite z-score [19] | composite z-score [20]
CO[C@H]1O[C@H](CO)[C@@H](OC(=O)Nc2ccccc2)[C@@H]2OC(=O)[C@@H](Cc3ccc4ccccc4c3)C/C=C/C[C@H](Cc3ccc4ccccc4c3)C(=O)O[C@@H]12 | 1.47 | -1.38 (inactive) | -1.57 (inactive) | 1.55 (inactive) | 2.35 | 2.64 (inactive) | -0.0403 | 0.369 | 0.977 | -0.0449 | 1.08 | 0.134 | 0.402 | -0.916 (inactive) | 1.08 | 0.899 | 0.204 | 0.531 | -0.112 | 0.962
[N-]=[N+]=NCc1ccccc1[C@H]1OC(c2ccc(OCCCO)cc2)=N[C@@]1(Cc1ccccc1)C(=O)N1CCCCC1 | 1.55 | -1.88 (inactive) | -0.575 (inactive) | 1.32 (inactive) | 3.33 | 1.56 (inactive) | 0.0004 | 1.37 | 1.13 | 0.038 | 1.14 | 0.344 | 0.574 | -1.05 (inactive) | 1.34 | 1.3 | 0.0201 | 0.79 | 0.428 | 0.522
O=C1N(CCS(=O)(=O)c2ccccc2)c2ccccc2[C@@H]2OC(c3ccc(OCCCO)cc3)=N[C@]12Cc1ccccc1 | 1.56 | -2.18 (inactive) | -2.2 (inactive) | 3.02 (inactive) | 2.45 | 0.736 (inactive) | -0.0248 | 1.59 | 1.12 | -0.0435 | 1.49 | 0.0733 | 0.393 | -0.917 (inactive) | 0.379 | 1.28 | 0.542 | 1.29 | 0.432 | 0.995
C=C(CCCC)C(=O)CC[C@@H](OC(C)=O)c1ccc(CO)o1 | 1.54 | -4.06 (inactive) | -15.4 (active) | -2.36 (inactive) | -0.0891 | 0.246 (inactive) | -0.241 | 1.52 | 0.582 | -0.162 | 1.24 | -0.269 | -0.457 | 0.251 (inactive) | 1.12 | 0.179 | -0.353 | 0.523 | 0.0693 | 0.945
C=CCN1C(=O)[C@]2(O[C@H](CCO)[C@@H]([Si](C)(C)c3ccc(OC)cc3)[C@@H]2C)c2cc(N(C=O)c3ccccc3)ccc21 | 1.47 | 1.28 (inactive) | 0.859 (inactive) | 36.9 (active) | 1.19 | 1.03 (inactive) | -0.121 | -0.0888 | 0.649 | -0.0947 | 0.465 | -0.128 | 0.348 | -2.19 (inactive) | -0.0285 | -0.116 | -0.414 | -0.0666 | -0.113 | 0.407
COc1ccccc1CN1C(=O)c2ccccc2[C@@H](C(=O)NCc2ccccc2)[C@@H]1c1ccc(CO)cc1 | 0.713 | 0.649 (inactive) | 0.417 (inactive) | 0.253 (inactive) | 2.33 | 0.409 (inactive) | -0.26 | 0.286 | 0.271 | -0.336 | 1.48 | -0.262 | 0.617 | -0.263 (inactive) | -0.144 | 0.883 | -0.154 | -0.113 | -0.258 | -0.134
CC(C)C(=C=CC[C@H](O)c1ccc(CO)o1)CCO | 1.52 | -0.0662 (inactive) | -0.697 (inactive) | -0.536 (inactive) | 1.51 | -0.253 (inactive) | -0.28 | 0.679 | 0.787 | -0.14 | 0.458 | -0.288 | -0.471 | 0.241 (inactive) | 0.494 | 0.621 | -0.115 | 0.402 | 0.0097 | 0.411
COC(=O)c1c2oc(c1C(=O)OC)C(=O)NC1(CCCCC1)c1cn(nn1)C[C@H](Cc1ccccc1)NC(=O)N[C@H](CO)CC2 | 1.27 | 0.517 (inactive) | 0.718 (inactive) | -0.466 (inactive) | 2.86 | 1.52 (inactive) | -0.186 | 0.322 | 0.705 | -0.171 | -0.856 | 0.0173 | -0.709 | -0.365 (inactive) | 1.15 | 0.386 | 0.0053 | 0.34 | 0.25 | -0.007
COC(=O)[C@@]1(CCC(=O)OC(C)(C)C)N=C(c2ccc(OCCCO)cc2)O[C@H]1c1ccccc1 | 0.899 | -0.144 (inactive) | -2.78 (inactive) | 3.15 (inactive) | 1.29 | -2.76 (inactive) | 0.0478 | -0.105 | 0.194 | -0.125 | 1.22 | 0.592 | 0.997 | 0.509 (inactive) | -0.19 | -0.0344 | -1.03 | -0.808 | -0.239 | 0.501
COc1ccc([Si](C)(C)[C@@H]2[C@@H](CCO)O[C@]3(C(=O)N(Cc4cccc(N5CCOC5=O)c4)c4ccccc43)[C@H]2C)cc1 | 1.42 | 4.03 (inactive) | 0.643 (inactive) | 37.8 (active) | 0.97 | 0.516 (inactive) | -0.0357 | 0.825 | 0.797 | -0.0564 | 0.75 | 0.644 | 0.246 | -0.871 (inactive) | 0.415 | 0.67 | 0.0548 | 0.648 | 0.405 | 0.593
